# Data: PubChem BioAssay (NCATS)
# Inconclusive results are not listed. Where a call stands in place of a potency, no number is given. Unmarked numbers belong to inactive results. Calls of active or inactive are those of the source. The call rests on the fitted dose curve; in most records, active means well fitted inhibition curve with a large enough effect; inconclusive means small, poorly fitted or top-dose-only effect; inactive means flat fitted curve, though single readings scatter.
# System: MKL-2
# Experiment: qHTS assay to identify novel small-molecules to repurpose for Merkel cell carcinoma treatment (AID 1296009); further: nearly all actives have a fitted effect of over 60% in size
# Details: MCC and control cell lines, CellTiter-Glo viability, 72 h; series mostly up to 46 µM; activity change, negative = cytotoxicity: at the top concentration
# Procedure, shortened: (§1)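 72 hr, 37 degree celsius; NPC 8-pt / MIPE 11-pt dose response; compound pinned in DMSO; CellTiter-Glo, 10 min RT, luminescence; normalized to no-cell and DMSO controls.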
# Potency means the concentration at half of the fitted maximal effect.
Structure (SMILES),"activity change, negative = cytotoxicity",Potency
N#CC1(c2cccc(C(=O)Nc3cc(Oc4ccc5nc(NC(=O)C6CC6)sc5n4)ccc3F)c2Cl)CC1,-19.9%,–
O=C1NC(=O)C(c2cnc3ccccn23)=C1c1cn2c3c(cccc13)CN(C(=O)N1CCOCC1)CC2,-20.3%,–
O=c1[nH]nc(OCCCc2ccc(Cl)cc2)c(NCc2cccnc2)c1Br,–,14.8 µM (active)
Cc1cnc(CNC(=O)c2c(=O)c3ccc(N4CCCN(C)CC4)nc3n3c2sc2ccccc23)cn1,-37.1% [at 16.1 µM],–
C[C@@H](N)c1ccc(C(=O)Nc2ccnc3[nH]ccc23)cc1,3.08%,–

# System: NIH3T3
# Experiment: as above
# Details: MCC and control cell lines, CellTiter-Glo viability, 72 h; series mostly up to 44.8 µM
# Procedure, shortened: as §1
row,Structure (SMILES),outcome
1,CO[C@H]1O[C@@H]2O[C@@]3(C)CC[C@@H]4[C@@H](C)CC[C@@H]([C@H]1C)[C@@]24OO3,inactive
2,C[C@]12CC[C@@H]3c4ccc(O)cc4CC[C@H]3[C@H]1[C@@H](O)[C@@H](O)[C@H]2O,inactive
3,NC(N)=Nc1nc(CSCCC(N)=NS(N)(=O)=O)cs1,inactive
4,COc1cc2ncnc(Nc3cc(Br)c(O)c(Br)c3)c2cc1OC,inactive
5,COc1ccnc(CS(=O)c2nc3ccc(OC(F)F)cc3[nH]2)c1OC (centres undefined),inactive
6,Nc1[nH]nc2nnc(-c3c(-c4ccccc4)nn4ccccc34)cc12,inactive
7,NC1(C(=O)N[C@@H](CCO)c2ccc(Cl)cc2)CCN(c2ncnc3[nH]ccc23)CC1,inactive
8,O=C(CC12CC3CC(CC(C3)C1)C2)Nc1cccc2nc(NCCNCCO)ccc12,inactive
9,CCCCCCCCCCCCCCCC(=O)O[C@H]1[C@@H](O)[C@@H](O)[C@@H]([C@H](NC(=O)[C@@H]2C[C@@H](CCC)CN2C)[C@H](C)Cl)O[C@@H]1SC,inactive
10,CC(=O)O[C@]1(C(C)=O)CC[C@H]2[C@@H]3C=C(Cl)C4=CC(=O)[C@@H]5C[C@H]5[C@]4(C)[C@@H]3CC[C@@]21C,inactive
11,CN[C@@H]1[C@@H](O)[C@@H](O[C@@H]2[C@@H](O)[C@H](O[C@H]3O[C@H](CN)[C@@H](O)[C@H](O)[C@@H]3O)[C@@H](N)C[C@@H]2NC(=O)[C@@H](O)CN)OC[C@]1(C)O,inactive
12,CCN1CCC(n2cc(CNc3cc(Cl)c4ncc(C#N)c(Nc5ccc(F)c(Cl)c5)c4c3)nn2)CC1,inactive
13,C[C@@H](O)[C@H]1C(=O)N2C(C(=O)OCOC(=O)C(C)(C)C)=C(SC3CN(C4=NCCS4)C3)[C@H](C)[C@H]12,inactive
14,CCC(=O)NCC[C@@H]1CCc2ccc3c(c21)CCO3,inactive
